Inconclusive results are not listed. Calls of active or inactive are those of the source. The calls were made as follows: active = hit-call score of the fitted dose curve at least 0.9, where 1 is the maximum; inconclusive = response in the unintended direction; inactive = score below 0.9.

Sequence of Norway rat Vesicular Monoamine Transporter (VMAT2), neurotransmitter transporter, Slc18a2 (gene 25549) (Q01827 whole entry, looked up): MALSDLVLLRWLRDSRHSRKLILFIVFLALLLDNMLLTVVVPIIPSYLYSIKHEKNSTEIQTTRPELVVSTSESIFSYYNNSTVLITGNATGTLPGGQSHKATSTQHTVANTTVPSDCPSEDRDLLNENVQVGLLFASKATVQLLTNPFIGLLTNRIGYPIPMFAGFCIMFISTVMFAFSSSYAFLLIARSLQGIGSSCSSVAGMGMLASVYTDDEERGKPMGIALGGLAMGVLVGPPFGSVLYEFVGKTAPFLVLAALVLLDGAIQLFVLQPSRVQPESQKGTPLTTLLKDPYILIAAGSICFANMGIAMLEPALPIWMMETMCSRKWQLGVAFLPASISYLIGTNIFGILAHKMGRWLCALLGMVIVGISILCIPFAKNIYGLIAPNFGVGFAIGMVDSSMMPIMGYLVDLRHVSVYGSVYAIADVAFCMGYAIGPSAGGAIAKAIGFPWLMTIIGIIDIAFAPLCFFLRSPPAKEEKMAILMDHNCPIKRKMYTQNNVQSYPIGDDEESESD

This assay concerns the target Norway rat Vesicular Monoamine Transporter (VMAT2), neurotransmitter transporter, Slc18a2 (gene 25549) (UniProt Q01827). The assay can be described thus: NVS_TR_rVMAT2: NovaScreen (NVS) Transporter Assay for Norway rat Vesicular Monoamine Transporter (VMAT2), neurotransmitter transporter (AID 2283376).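 Also: actives lower the bound radioligand signal below the DMSO level.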 The procedure:
NVS_TR_rVMAT2 is a biochemical, single-readout assay that uses extracted gene-proteins from Rat forebrain in a tissue-based cell-free assay. Measurements were taken 1 hour after chemical dosing in a 96-well plate.NVS_TR_rVMAT2 is one of one assay component(s) measured or calculated from the NVS_TR_rVMAT2 assay. It is designed to make measurements of radioligand binding, a form of binding reporter, as detected with scintillation counting signals by Filter-based radiodetection technology.Data from the assay component NVS_TR_rVMAT2 was analyzed into 1 assay endpoint. This assay endpoint, NVS_TR_rVMAT2, was analyzed in the positive analysis fitting direction relative to DMSO as the negative control and baseline of activity. Using a type of binding reporter, loss-of-signal activity can be used to understand changes in the binding as they relate to the gene Slc18a2. Furthermore, this assay endpoint can be referred to as a primary readout, because the performed assay has only produced 1 assay endpoint. To generalize the intended target to other relatable targets, this assay endpoint is annotated to the transporter intended target family, where the subfamily is vesicular transporter.
Binding assays used specific radioligands (tritiated, iodinated) with non-radioactive competitive displacement ligands in agonist or antagonist protocols (as indicated) and various reference compounds and inhibitors to titrate specific binding to receptors and transporters. Most enzyme assays (CYPs, kinases, phosphatases, proteases, HDACs) used recombinant protein and specific substrates (fluorescence mostly, some colorimetric and radioactive) and inhibitors, followed by a biochemical separation of substrate and product. All assays for the biochemical HTS were initially run in duplicate at a single concentration (10 uM for CYP450 assays and 25 uM for all others). […] Each assay was run with positive and negative controls, and concurrent controls on every plate. The follow-up (secondary) screen tested active chemical-pairs in concentration series, as well as a few additional assays not tested in the primary screen, some selected negative inactives, and several cases re-run in the concentration series for confirmatory purposes.
For `CCOCN(C(=O)CS(=O)(=O)O)c1c(C)cccc1CC`, the call was inactive. With `O=C1CCC(=O)N1`, the call was inactive. Take `Cc1ccc(S(=O)(=O)C(I)I)cc1`: the half-maximal activity concentration (AC50) (as a rule, the concentration giving half of the maximal activity seen) is 1.19 µM (active). Consider `C1CNCCN1`, for which the compound was called inactive. `COC(=O)c1ccc(C(=O)OC)cc1`: the outcome was inactive. `N=C(N)c1ccc(OCCCCCOc2ccc(C(=N)N)cc2)cc1`: the AC50 is 5.98 µM (active).

In the case of `C[Si](C)O[Si](C)C`, the result was inactive. Consider `COc1cc(C(=O)NC2CCN(C)CC2)ccc1Nc1ncc2c(n1)N(C1CCCC1)CC(F)(F)C(=O)N2C`, for which the AC50 is 3.01 µM (active).

On to `O=C(O)c1cccc(C[C@@H]2COc3ccc(OCc4nc5cc(F)ccc5s4)cc3[C@@H]2O)c1`, for which the compound was called inactive.

With `N#CCCCCC#N`, the result was inactive. On the same count and under the same terms, for `COCCOc1cc2cc(C(=O)NC3CCN(C(C)C)CC3)n(CC(=O)Nc3ccc(Cl)cn3)c2cn1` the value was “inactive”.

For the compound `NC(=NCCCCCCN=C(N)/N=C(\N)Nc1ccc(Cl)cc1)/N=C(\N)Nc1ccc(Cl)cc1`, the call was inactive. Turning to `CS(=O)(=O)c1ccc(C2=C(c3ccccc3)C(=O)OC2)cc1`, the AC50 was 12.5 µM (active). Consider `Cc1cc(F)ccc1-c1cc(N2CC[C@@H](O)[C@H]2CO)ncc1N(C)C(=O)C(C)(C)c1cc(C(F)(F)F)cc(C(F)(F)F)c1`, for which the concentration at half-maximal activity (AC50) was 11.7 µM (active).

Turning to `CCOC(=O)C1=NN(c2ccc(Cl)cc2Cl)C(C)(C(=O)OCC)C1` (stereo not given), the AC50 was 15.5 µM (active). On to `Cc1ccc(O)c(C(C)(C)C)c1`, for which the compound was classed as inactive. As for `CN(C)c1ccc(C(=C2C=CC(=[N+](C)C)C=C2)c2ccc(N(C)C)cc2)cc1`, the AC50 was 1.89 µM (active). `[Cl][Sc]([Cl])[Cl]`: the outcome was inactive. In the case of `Oc1ccc(/C=C/c2cc(O)cc(O)c2)cc1`, the AC50 was 21 µM (active). For the compound `CCCCCCCCCCCCCCCC[N+](C)(C)CC`, the outcome was inactive. On to `CCN(CC)c1ccc(C=O)c(O)c1`, for which the compound was called inactive. Regarding `CC[N+](CC)(CC(=O)Nc1c(C)cccc1C)Cc1ccccc1`, the outcome was inactive. With `C=CCOC(Cn1ccnc1)c1ccc(Cl)cc1Cl` (stereo not given), the AC50 was 12 µM (active). Turning to `CN(C)c1ccc(C(=C2C=CC(=[N+](C)C)C=C2)c2ccccc2)cc1`, the compound was called inactive. The same measure, in the same setting: for `Clc1nc(Cl)c(Cl)c(Cl)c1Cl` the value was “inactive”; for `O=Cc1ccccc1C=O`, “inactive”. Turning to `CCN(CC)CCOc1ccc(C(=C(Cl)c2ccccc2)c2ccccc2)cc1`, the AC50 was 5.01 µM (active). In the case of `O=C(OC[C@H]1O[C@@H](OC(=O)c2cc(O)c(O)c(OC(=O)c3cc(O)c(O)c(O)c3)c2)[C@H](OC(=O)c2cc(O)c(O)c(OC(=O)c3cc(O)c(O)c(O)c3)c2)[C@@H](OC(=O)c2cc(O)c(O)c(OC(=O)c3cc(O)c(O)c(O)c3)c2)[C@@H]1OC(=O)c1cc(O)c(O)c(OC(=O)c2cc(O)c(O)c(O)c2)c1)c1cc(O)c(O)c(OC(=O)c2cc(O)c(O)c(O)c2)c1`, the compound was classed as inactive. In the case of `Cc1cc(C)c(C=O)c(C)c1`, the compound was called inactive. On to `Nc1ccc(Oc2cccc(Oc3ccc(N)cc3)c2)cc1`, for which the call was inactive. Turning to `CC(=N[Si](C)(C)C)O[Si](C)(C)C`, the compound was called inactive. Take `CC(=O)S[C@@H]1CC2=CC(=O)CC[C@]2(C)[C@H]2CC[C@@]3(C)[C@@H](CC[C@@]34CCC(=O)O4)[C@H]12`: the result was inactive.

Turning to `Nc1ccc(S(=O)(=O)Nc2nccs2)cc1`, the result was inactive. Turning to `CCN(CCC#N)c1ccc(N=Nc2ccc([N+](=O)[O-])cc2)cc1`, the compound was called inactive. Still for that read-out and setting: to `Oc1ccc2c(c1)-c1ccccc1C2` belongs “inactive”. Regarding `NNC(=O)c1ccncc1`, the outcome was inactive. Take `O=[N+]([O-])c1ccccc1Cl`: the compound was classed as inactive.

Regarding `Cc1cnccn1`, the result was inactive. Regarding `CCC(=C(c1ccc(O)cc1)c1ccc(OCCN(C)C)cc1)c1ccccc1`, the AC50 was 0.626 µM (active).

`CCCCC(CC)C(=O)O` (stereo not given): the compound was called inactive.

For the origin of these results see PubChem BioAssay (EPA / NIEHS).
